In ChEMBL document CHEMBL1961873, “Compounds: GSK PKIS; Assays: Nanosyn kinase panel” (2012):
Values joined by “and” are separate entries in the source; they are usually repeats but may differ in a detail not shown here. Identical values can stand only once.

How the values were obtained:
[1] = molecular target: T1, Tyrosine-protein kinase receptor TYRO3 (Homo sapiens) (UniProt Q06418); conditions: at 1 µM
T1 sequence (whole entry): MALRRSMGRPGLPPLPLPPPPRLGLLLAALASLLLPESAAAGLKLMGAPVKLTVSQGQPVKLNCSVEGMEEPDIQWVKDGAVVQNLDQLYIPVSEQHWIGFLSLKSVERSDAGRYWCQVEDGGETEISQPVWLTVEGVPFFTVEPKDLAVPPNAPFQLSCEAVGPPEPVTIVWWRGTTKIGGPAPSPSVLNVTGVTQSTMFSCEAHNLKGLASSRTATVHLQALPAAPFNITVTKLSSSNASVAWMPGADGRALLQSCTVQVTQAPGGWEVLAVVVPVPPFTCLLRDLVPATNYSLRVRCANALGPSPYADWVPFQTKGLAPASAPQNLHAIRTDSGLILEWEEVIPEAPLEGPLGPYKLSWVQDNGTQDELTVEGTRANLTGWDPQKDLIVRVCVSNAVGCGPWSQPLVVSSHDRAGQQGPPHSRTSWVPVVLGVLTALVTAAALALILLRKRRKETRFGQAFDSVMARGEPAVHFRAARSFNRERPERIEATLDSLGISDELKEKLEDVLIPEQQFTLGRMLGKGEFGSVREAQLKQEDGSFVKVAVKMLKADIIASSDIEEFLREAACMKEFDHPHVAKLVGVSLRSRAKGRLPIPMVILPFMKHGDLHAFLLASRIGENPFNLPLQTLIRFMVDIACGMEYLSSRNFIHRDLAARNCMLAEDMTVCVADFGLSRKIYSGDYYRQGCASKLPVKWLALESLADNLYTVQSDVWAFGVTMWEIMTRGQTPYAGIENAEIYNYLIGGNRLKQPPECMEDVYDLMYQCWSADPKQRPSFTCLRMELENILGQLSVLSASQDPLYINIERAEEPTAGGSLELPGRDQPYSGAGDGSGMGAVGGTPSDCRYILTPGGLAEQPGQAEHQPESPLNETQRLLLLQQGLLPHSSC

[2] = molecular target: Tyrosine-protein kinase Yes (Homo sapiens) (UniProt P07947); conditions: at 0.1 µM
[3] = molecular target: Tyrosine-protein kinase Yes (Homo sapiens) (UniProt P07947); conditions: at 1 µM
[4] = molecular target: T2, Tyrosine-protein kinase ZAP-70 (Homo sapiens) (UniProt P43403); conditions: at 0.1 µM
T2 sequence (whole entry): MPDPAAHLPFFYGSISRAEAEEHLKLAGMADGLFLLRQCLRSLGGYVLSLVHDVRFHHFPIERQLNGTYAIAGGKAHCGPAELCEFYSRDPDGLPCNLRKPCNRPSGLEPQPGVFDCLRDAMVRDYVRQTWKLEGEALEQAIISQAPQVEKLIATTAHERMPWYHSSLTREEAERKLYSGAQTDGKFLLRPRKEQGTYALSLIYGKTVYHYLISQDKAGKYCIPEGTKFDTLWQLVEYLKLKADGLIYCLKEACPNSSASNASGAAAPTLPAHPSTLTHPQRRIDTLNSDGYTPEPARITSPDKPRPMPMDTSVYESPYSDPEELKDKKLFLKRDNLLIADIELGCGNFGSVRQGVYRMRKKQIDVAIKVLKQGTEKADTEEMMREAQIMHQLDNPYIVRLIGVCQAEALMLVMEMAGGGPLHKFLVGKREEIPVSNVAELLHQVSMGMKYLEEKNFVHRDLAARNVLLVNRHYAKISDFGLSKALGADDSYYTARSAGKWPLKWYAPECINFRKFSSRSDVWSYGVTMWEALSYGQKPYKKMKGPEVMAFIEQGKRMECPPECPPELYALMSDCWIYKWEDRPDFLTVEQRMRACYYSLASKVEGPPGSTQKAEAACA

[5] = molecular target: T2, Tyrosine-protein kinase ZAP-70 (Homo sapiens); conditions: at 1 µM
[6] = molecular target: Serine/threonine-protein kinase B-raf (Homo sapiens) (UniProt P15056); conditions: at 0.1 µM
[7] = molecular target: Serine/threonine-protein kinase B-raf (Homo sapiens) (UniProt P15056); conditions: at 1 µM
[8] = test system: Serine/threonine-protein kinase B-raf (Homo sapiens), P15056 [V600E]; conditions: at 0.1 µM
[9] = test system: Serine/threonine-protein kinase B-raf (Homo sapiens), P15056 [V600E]; conditions: at 1 µM
[10] = molecular target: RAF proto-oncogene serine/threonine-protein kinase (Homo sapiens) (UniProt P04049); conditions: at 0.1 µM;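 further: values are mean CRAF kinase inhibition from profiling of the GSK Published Kinase Inhibitor Set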
RAF proto-oncogene serine/threonine-protein kinase (Homo sapiens), sequence (P04049 whole entry): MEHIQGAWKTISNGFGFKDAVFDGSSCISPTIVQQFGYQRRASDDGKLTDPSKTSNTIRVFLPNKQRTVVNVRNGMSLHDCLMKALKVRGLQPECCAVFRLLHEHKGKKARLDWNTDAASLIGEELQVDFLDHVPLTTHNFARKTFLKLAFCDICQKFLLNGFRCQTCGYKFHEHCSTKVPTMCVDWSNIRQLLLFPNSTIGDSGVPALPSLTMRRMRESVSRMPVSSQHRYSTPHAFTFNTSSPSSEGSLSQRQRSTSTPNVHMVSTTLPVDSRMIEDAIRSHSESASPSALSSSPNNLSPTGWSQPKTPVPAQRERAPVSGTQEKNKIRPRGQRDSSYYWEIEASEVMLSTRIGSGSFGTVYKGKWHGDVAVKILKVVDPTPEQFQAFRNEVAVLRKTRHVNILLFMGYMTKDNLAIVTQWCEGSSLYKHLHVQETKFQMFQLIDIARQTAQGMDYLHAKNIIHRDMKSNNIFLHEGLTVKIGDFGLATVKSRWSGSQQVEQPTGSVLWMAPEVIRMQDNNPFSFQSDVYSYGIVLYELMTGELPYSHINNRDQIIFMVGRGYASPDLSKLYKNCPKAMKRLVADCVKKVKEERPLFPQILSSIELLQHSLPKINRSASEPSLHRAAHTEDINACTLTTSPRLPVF

Serine/threonine-protein kinase B-raf (Homo sapiens), sequence (P15056 whole entry): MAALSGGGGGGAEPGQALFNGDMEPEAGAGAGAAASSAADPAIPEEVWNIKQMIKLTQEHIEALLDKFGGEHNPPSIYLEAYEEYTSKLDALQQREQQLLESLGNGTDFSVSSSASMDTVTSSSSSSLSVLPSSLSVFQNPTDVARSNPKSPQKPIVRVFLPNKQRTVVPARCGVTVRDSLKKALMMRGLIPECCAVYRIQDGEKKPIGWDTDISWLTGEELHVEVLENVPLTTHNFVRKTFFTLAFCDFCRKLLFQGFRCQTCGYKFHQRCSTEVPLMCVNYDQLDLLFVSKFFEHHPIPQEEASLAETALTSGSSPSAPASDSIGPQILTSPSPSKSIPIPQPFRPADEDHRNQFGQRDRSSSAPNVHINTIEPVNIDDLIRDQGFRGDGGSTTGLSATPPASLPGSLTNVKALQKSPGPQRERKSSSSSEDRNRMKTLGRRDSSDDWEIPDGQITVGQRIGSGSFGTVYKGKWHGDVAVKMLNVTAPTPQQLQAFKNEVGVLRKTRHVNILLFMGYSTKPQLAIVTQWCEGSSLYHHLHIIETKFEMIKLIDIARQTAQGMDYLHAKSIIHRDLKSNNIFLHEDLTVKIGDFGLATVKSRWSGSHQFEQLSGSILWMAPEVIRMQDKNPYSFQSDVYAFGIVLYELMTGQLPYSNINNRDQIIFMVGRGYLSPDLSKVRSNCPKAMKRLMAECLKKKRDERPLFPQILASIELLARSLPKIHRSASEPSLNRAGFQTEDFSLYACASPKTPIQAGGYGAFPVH
Serine/threonine-protein kinase B-raf (Homo sapiens), P15056 [V600E], sequence (P15056 whole entry V600E): as the sequence (P15056 whole entry) above, with V600E counted along it
Tyrosine-protein kinase Yes (Homo sapiens), sequence (P07947 2-543 limits assumed): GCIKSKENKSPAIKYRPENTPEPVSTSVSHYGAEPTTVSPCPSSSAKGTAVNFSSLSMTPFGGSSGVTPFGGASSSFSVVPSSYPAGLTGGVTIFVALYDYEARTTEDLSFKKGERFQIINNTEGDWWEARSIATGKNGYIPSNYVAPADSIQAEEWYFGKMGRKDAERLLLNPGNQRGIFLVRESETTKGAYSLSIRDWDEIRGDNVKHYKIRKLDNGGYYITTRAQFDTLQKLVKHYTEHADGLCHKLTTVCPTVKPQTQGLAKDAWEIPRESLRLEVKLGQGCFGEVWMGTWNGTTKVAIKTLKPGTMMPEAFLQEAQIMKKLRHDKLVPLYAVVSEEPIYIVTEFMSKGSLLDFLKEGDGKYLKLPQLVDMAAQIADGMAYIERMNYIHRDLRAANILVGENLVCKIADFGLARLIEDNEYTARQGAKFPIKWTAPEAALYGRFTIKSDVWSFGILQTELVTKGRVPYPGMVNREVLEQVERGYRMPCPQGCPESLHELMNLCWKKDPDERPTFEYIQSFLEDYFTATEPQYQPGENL

Structure (SMILES)	inhibition [1]	inhibition [2]	inhibition [3]	inhibition [4]	inhibition [5]	inhibition [6]	inhibition [7]	inhibition [8]	inhibition [9]	inhibition [10]
c1ccc(-c2n[nH]cc2-c2ccnc(-c3ccc(OCCn4ccnc4)cc3)c2)nc1	1.47%	1.05%	8.13%	2.15%	2.34%	2.04%	1.85%	0.71%	1.34%	-0.53%
NS(=O)(=O)c1ccc(N/N=C2\C(=O)Nc3ccc(C(=O)NCc4ccncc4)cc32)cc1	8.28%	4.07%	17.1%	2.55%	3.8%	14.8%	56.7%	15.1%	56.3%	0.58%
CCS(=O)(=O)c1ccc(OC)c(Nc2ncc(-c3cccc(C(C)=O)c3)o2)c1	24.1%	18.6%	65.9%	2.04%	1.3%	3.62%	6.17%	3.41%	5.84%	5.57%
CCOc1ccc2c(-c3ccnc(Nc4cc(OC)cc(C(F)(F)F)c4)n3)cnn2n1	4.4%	2.04%	6.75%	0.43%	3.29%	0.89%	1.03%	0.43%	1.03%	-4.87%
Cc1cc(O)cc(C)c1/C=C/c1cncc(C(N)=O)c1	6.32%	6.53%	32.2%	2.11%	2.46%	4.77%	11.2%	3.8%	8.78%	-1.23%
Nc1nccc(-c2c(-c3ccc(F)cc3)ncn2C2CCNCC2)n1	1.14% and -0.71%	-1.29% and 0.36%	11.9% and 16.2%	1.4% and 0.85%	-2.69% and 1.59%	-2.89% and 1.95%	-0.2% and 7.76%	-4.19% and 1.23%	0.9% and 7.41%	-3.57% and -1.58%
COc1ccc(-c2nn3ncccc3c2-c2ccnc(Nc3ccc(F)c(F)c3)n2)cc1	6.24%	39.5%	85.2%	2.54%	1.2%	5.72%	5.29%	4.54%	3.83%	0.22%
OCCCNc1nccc(-c2c(-c3ccc(F)cc3)nn3cc(C(F)(F)F)ccc23)n1	1.03%	1.78%	1.85%	2.54%	-1.3%	3.71%	11.6%	2.84%	9.93%	0.53%
COc1ccc2ncn(-c3cc(O[C@H](C)c4ccccc4C(F)(F)F)c(C(N)=O)s3)c2c1	2.75%	-2.36%	1.07%	2.16%	2.62%	-0.46%	-2.23%	-1.03%	-0.82%	-0.27%
CNC(=O)c1cncc(/C=C/c2ccccc2C)c1	3.96%	4.29%	9.93%	1.58%	2.36%	6.43%	7.91%	6.48%	6.88%	5.82%
CN(c1ccc(NC(=O)NCCN2CCOCC2)cc1)c1ccnc(Nc2ccc(CS(C)(=O)=O)cc2)n1	6.95%	1.4%	8.5%	0.58%	2.72%	4.55%	7.4%	3.94%	7.38%	6.1%
O=C(O[C@H]1CN[C@H](C#Cc2cc3ncnc(Nc4ccc(OCc5cccc(F)c5)c(Cl)c4)c3s2)C1)N1CCOCC1	5.62%	0.43%	8.74%	3.21%	0.2%	9.9%	7.06%	8.49%	6.1%	10.3%
N#Cc1ccc2c(-c3ccnc(NC4CC4)n3)c(-c3ccc(F)cc3)nn2c1	0.69%	2.22%	3.79%	-2.8%	1.15%	2.6%	5.81%	2.7%	4.72%	-0.7%
CN1CCC(C(=O)Nc2n[nH]c3nc(-c4ccc(O)cc4)c(Br)cc23)CC1	7.08% and 4.86%	4% and 0.88%	10.6% and 3.33%	-0.14% and 0.65%	2.21% and 2.11%	9.05% and 4.77%	16% and 14.5%	9.4% and 4.5%	13.8% and 8.76%	13% and -0.38%
COc1cccc(-n2ncc3c(N/N=C/c4ccc(C(=O)NCCN(C)C)cc4)ncnc32)c1	60.6%	58.5%	86%	-2.3%	4.14%	11.1%	27.8%	9.71%	23.6%	2.11%
Cc1cc(O)cc(C)c1/C=C/c1cncc(C(=O)OC(C)(C)C)c1	4.32%	5.5%	31.1%	1.34%	1.02%	4.14%	7.71%	3.83%	6.09%	3.1%

Structure (SMILES)	inhibition [1]	inhibition [2]	inhibition [3]	inhibition [4]	inhibition [5]	inhibition [6]	inhibition [7]	inhibition [8]	inhibition [9]	inhibition [10]
CCN1CCC(C(=O)Nc2n[nH]c3nnc(-c4cccc(F)c4F)cc23)CC1	1.67%	2.36%	-0.1%	-1.24%	2.19%	-0.36%	0.01%	1.12%	1.24%	-4.36%
O=C1Nc2ccccc2/C1=C1\CCc2cc(O)ccc21	18.8%	3.94%	13.6%	3.48%	7.74%	6.96%	9.83%	8.49%	8.96%	0.39%
Fc1cccc(COc2ccc(Nc3ncncc3C#Cc3ccccc3)cc2Cl)c1	9.44%	4.11%	3.65%	2.29%	1.11%	6.77%	4.45%	6.66%	5.53%	-0.3%
NS(=O)(=O)c1ccc(N/N=C2\C(=O)Nc3cccc(CCc4ccncc4)c32)cc1	2.17%	4.12%	11.4%	-0.82%	13.7%	1.54%	1.46%	3.22%	2.2%	-0.07%
Nc1ncnc2occ(-c3ccc(NC(=O)Nc4cc(C(F)(F)F)ccc4F)cc3)c12	35.9% and 19%	6.63% and 1.99%	32.5% and 23.6%	1.41% and -6.7%	3.15% and -0.06%	2.87% and -2.08%	7.26% and 0.64%	2.85% and -0.81%	11.3% and 5.32%	-9.78% and -3.09%
COc1c(C(N)=O)cc(-c2ccc(Cl)cc2)cc1-c1ccc(S(N)(=O)=O)cc1	2.96%	1.57%	4.52%	2.39%	4.12%	6.5%	8.57%	4.06%	3.68%	2.31%
O=C(Nc1n[nH]c2nnc(-c3cccnc3)cc12)C1CC1	1.65%	1.69%	7.01%	-1.5%	2.36%	0.25%	2.61%	1.02%	3.66%	-2.58%
O=C(O[C@H]1CN[C@H](C#Cc2cc3ncnc(Nc4ccc5c(cnn5Cc5ccccc5)c4)c3s2)C1)N1CCOCC1	1.4%	1.73%	23.1%	-4.53%	2.2%	-0.55%	-2.69%	-0.19%	-0.28%	-0.85%
Cc1c2ccc(N(C)c3ccnc(Nc4cccc(S(N)(=O)=O)c4)n3)cc2nn1C	16.1%	14.9%	62.8%	0.81%	11.5%	9.33%	9.79%	8.28%	12.5%	-1.01%
CCCNc1cccc(-n2ncc3c(N/N=C/c4ccncc4)ncnc32)c1	42.8%	43.1%	82.8%	2.44%	3.95%	0%	1.5%	0.21%	2.86%	-0.1%
COc1cc(Nc2ncc(-c3ccccc3)o2)cc(OC)c1	8.91%	5.8%	39.5%	2.8%	1.02%	7.08%	6.68%	5.31%	3.47%	0.47%
CS(=O)(=O)Nc1ccc(-c2ccc3c(NC(=O)C4CC4)n[nH]c3c2)cc1	13.6%	-0.59%	4.94%	1.11%	3.42%	4.42%	6.73%	4.74%	6.11%	4.35%
COc1cc(N2CCN(C(C)C)CC2)ccc1Nc1nc(Nc2cccc(F)c2C(=O)O)c2cc[nH]c2n1	3.99%	1.69%	8.64%	2.69%	7.8%	6.1%	7.89%	6.27%	7.5%	1.76%
NC(=O)c1ccc2c(-c3ccnc(NCCCO)n3)c(-c3ccc(F)cc3)nn2c1	3.98%	2.77%	10.9%	1.7%	1.63%	10.9%	22.2%	9.67%	19.7%	-3.29%
c1cnn2ncc(-c3ccnc(NCCCN4CCOCC4)n3)c2c1	2.64%	2.68%	0.1%	2.13%	2.9%	5.35%	7.07%	5.41%	5.03%	2.81%
